Our source for the growth inhibition values is PubChem BioAssay (NCI).

Molecules are shown by their SMILES. The panel holds about 79,000 compounds, 15% with a hit somewhere; the sample as a whole holds those more often. Unmarked numbers belong to inactive results. Calls of active or inactive are those of the source. Rule as the data show it: active = growth inhibition above about 70%; inactive = the rest.

Assay [1] is described as follows: NCI Yeast Anticancer Drug Screen. Data for the rad50 strain (AID 155).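 Also: 0% = growth of vehicle-only cultures of the same strain.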 As to conditions: S. cerevisiae rad50 strain growth inhibition; at 50.0 µM; stronger effect = higher value. An outline of the steps:
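Genetically altered yeast (DNA repair pathway); compound treatment; growth inhibition vs vehicle ctrl.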

Assay [2] in a line: NCI Yeast Anticancer Drug Screen. Data for the mec2-1 strain (AID 157). Particulars: S. cerevisiae mec2-1 strain, at 50.0 µM, stronger effect = higher value. The method in brief: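 Mutant yeast (mec2-1) grown with compound; growth inhibition relative to vehicle control reported.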
Assay [3] in a line: NCI Yeast Anticancer Drug Screen. Data for the sgs1 mgt1 strain (AID 161).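 Also: 0% = growth of cultures given vehicle only.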 Particulars: S. cerevisiae sgs1 mgt1 strain, at 50.0 µM, stronger effect = higher value. An outline of the steps: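 Percent growth inhibition was derived by comparing compound-exposed mutant yeast with vehicle-exposed cultures. The strain carries alterations in DNA damage repair.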
Assay [4] in a line: NCI Yeast Anticancer Drug Screen. Data for the bub3 strain (AID 167). Particulars: S. cerevisiae bub3 mutant strain, at 50.0 µM, stronger effect = higher value. The method in brief:
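Yeast carrying a defined mutation is treated with each compound, and growth is compared with that of vehicle-exposed cells to give inhibition.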

Assay [5] can be described thus: NCI Yeast Anticancer Drug Screen. Data for the mlh1 rad18 strain (AID 175). As to conditions: S. cerevisiae mlh1 rad18 strain growth inhibition; at 50.0 µM; stronger effect = higher value. An outline of the steps: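 Genetically defined yeast (DNA repair-deficient) exposed to compounds; growth inhibition determined relative to vehicle.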
A short description of assay [6]: NCI Yeast Anticancer Drug Screen. Data for the cln2 rad14 strain (AID 165).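 Also: 0% = growth equal to vehicle treated cultures.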 Particulars: S. cerevisiae cln2 rad14 strain, at 50.0 µM, stronger effect = higher value. An outline of the steps:
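Readout is yeast growth inhibition versus vehicle-treated controls, using a strain with cln2 and rad14 alterations exposed to compound.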

Regarding `CCN1CCOC(O)(c2cc(Cl)cc(Cl)c2Cl)C1` (stereo not given), the growth inhibition in assay [1] is 17.4%; in assay [2] it was -11.2%; in assay [3] it was 8.9%; in assay [4], 26.1%; in assay [5], 14.8%.

As to `C/C=C/C(=O)[O-].C/C=C/C(=O)[O-].N.N.N.N.[Co+3].[O-][Cl+3]([O-])([O-])[O-]`, the growth inhibition is 0.2% in assay [1]; -2.7% in assay [2]; -7.2% in assay [3]; 7.3% in assay [4]; -3.5% in assay [5].

In the case of `CC(=O)CC(C)=O`, the growth inhibition in assay [1] is -7.2%; in assay [2], 3.8%; in assay [3], -3%; in assay [4], 1.7%; in assay [5], 1.8%.

For `O=[As]c1ccc2c(c1)NC(O)=CO2` (stereo not given), the growth inhibition in assay [1] was 21.9%; in assay [2] it was 38.6%; in assay [3], 20.7%; in assay [4], 20.4%; in assay [5], 32.5%.

On to `[Pd].c1ccc([PH+](CC[PH+](c2ccccc2)c2ccccc2)c2ccccc2)cc1.c1ccc([PH+](CC[PH+](c2ccccc2)c2ccccc2)c2ccccc2)cc1`, for which the growth inhibition in assay [1] is 24.8%; in assay [2] it was 12.8%; in assay [3], 59.5%; in assay [4], 15.7%; in assay [5] it was 24.2%.

In the case of `O=[N+]([O-])/C=C\c1c[nH]c2ccc(OCc3ccccc3)cc12`, the growth inhibition in assay [1] was 52.5%; in assay [2], 30.8%; in assay [3] it was 53.4%; in assay [4], 55.5%; in assay [5], 40.9%.

On to `CCN(CC)c1ccc([P+](=O)O)cc1`, for which the growth inhibition in assay [1] is 6.45%; in assay [2], -9.45%; in assay [3], -9.4%; in assay [4] it was -7.4%; in assay [5] it was -8.4%.

For `C=CCN1CC2CN=NC2(C#N)C1` (stereo not given), the growth inhibition was -10.8% in assay [1]; 6.45% in assay [2]; 0.65% in assay [3]; 6.7% in assay [4]; -4.95% in assay [5].

Regarding `COC(=O)c1c(C(=O)OC)c1=[N+]=[N-]`, the growth inhibition was 5.2% in assay [1]; -5.35% in assay [2]; -0.95% in assay [3]; -0.15% in assay [4]; 6% in assay [5].

With `Nc1cc([N+](=O)[O-])cc([N+](=O)[O-])c1`, the growth inhibition in assay [1] is -6.6%; in assay [2], -9.3%; in assay [3] it was 30.1%; in assay [4], 2.5%; in assay [5] it was 41.3%.

Take `CC1=CC23C(COC(=O)C24CO4)C(C(=O)O)=CC3C1C` (stereo not given): the growth inhibition in assay [1] is -22.8%; in assay [2] it was -19.7%; in assay [3], -13.3%; in assay [4] it was -8.95%; in assay [5], -5.7%.

For the molecule `Cc1cccc(CCF)c1`, the growth inhibition was -8.4% in assay [1]; 8.5% in assay [2]; 1.25% in assay [3]; -0.15% in assay [4]; -4.75% in assay [5].

Regarding `Cc1ccc(NC(=O)N(C)N=O)cc1`, the growth inhibition is -3.5% in assay [1]; 5.5% in assay [2]; -11.3% in assay [6]; -6.05% in assay [4]; -4.45% in assay [5].

With `CN1CN(c2ccccc2)C2(CCN(CCCN(C)c3ccc(F)cc3)CC2)C1=O`, the growth inhibition in assay [1] is 0.1%; in assay [2], -0.4%; in assay [6] it was 5.85%; in assay [4] it was 3.35%; in assay [5], 17.3%.

Regarding `C[CH2][Pb]([Br])([CH2]C)[CH2]C`, the growth inhibition is -17.7% in assay [1]; -1.4% in assay [2]; -14.1% in assay [6]; -4.15% in assay [4]; -1.45% in assay [5].

As to `O=C(Nc1cccc(Cl)c1)Oc1ccc(S(=O)(=O)F)cc1Cl`, the growth inhibition is 92.3% (active) in assay [1]; 94.7% (active) in assay [2]; 91.2% (active) in assay [6]; 90.9% (active) in assay [4]; 94.8% (active) in assay [5].

As to `C=CCSc1nc2ccccc2c(=O)n1-c1cc(OC)c(Cl)cc1OC`, the growth inhibition in assay [1] is 9%; in assay [2] it was -20.9%; in assay [6] it was 8.45%; in assay [4], 42.5%; in assay [5], -9.25%.

In the case of `C/C=C1\C[C@@H]2C(OC)Nc3cc(O)c(OC)cc3C(=O)N2C1` (stereo not given in full), the growth inhibition in assay [1] was 77.5% (active); in assay [2], 70.7% (active); in assay [6], 56.9%; in assay [4] it was 81.3% (active); in assay [5], 31.7%.

For `C1C[N-]CC[N-]1.C1C[N-]CC[N-]1.[Zn]`, the growth inhibition in assay [1] is 98.7% (active); in assay [2], 99.5% (active); in assay [3], 99.5% (active); in assay [4] it was 99.4% (active); in assay [5] it was 99.3% (active).

Take `CNCCc1ccc(O)cc1`: the growth inhibition in assay [1] is -9.2%; in assay [2] it was -1.85%; in assay [6], -23.3%; in assay [4], 1.35%; in assay [5] it was -0.65%.

Regarding `O=C(Nc1c(Cl)cc([N+](=O)[O-])cc1Cl)C(=O)C1C(=O)NC(=S)NC1=O`, the growth inhibition in assay [1] is 11.9%; in assay [2] it was -28.4%; in assay [6], 7.65%; in assay [4], 10.6%; in assay [5], -5.9%.

For the molecule `CO[C@H](C)[C@](O)(C(=O)OCC1=CCN2CC[C@@H](O)[C@H]12)C(C)C`, the growth inhibition in assay [1] was -11.4%; in assay [2], -37.6%; in assay [6] it was 1.25%; in assay [4] it was -23.8%; in assay [5] it was -13.6%.

As to `O=C([O-])c1ccccc1[SH2+].[Cr+3].[NH-]CC[NH-].[NH-]CC[NH-].[O-][Cl+3]([O-])([O-])O`, the growth inhibition in assay [1] was 11.9%; in assay [2], -1.95%; in assay [6] it was -19.4%; in assay [4] it was 1.35%; in assay [5], -26.4%.

As for `NC1CN2CCC1CC2` (stereo not given), the growth inhibition in assay [1] was 9.35%; in assay [2], -7.65%; in assay [6], 11.8%; in assay [4] it was -8.55%; in assay [5], 1.15%.

Take `Cc1ccccc1-n1c(/C=C\c2ccccn2)nc2ccccc2c1=O`: the growth inhibition in assay [1] is 36.7%; in assay [2] it was 8.65%; in assay [6], 35.6%; in assay [4], 53.6%; in assay [5] it was 23.6%.

For the molecule `C[CH2][Sn]([I])([CH2]C)[CH2]C`, the growth inhibition in assay [1] was 96% (active); in assay [2], 98% (active); in assay [6], 98.3% (active); in assay [4], 98.1% (active); in assay [5], 98.5% (active).

As to `CSP(N)(=O)OC(C)C` (stereo not given), the growth inhibition was -16.9% in assay [1]; 11.8% in assay [2]; -23.6% in assay [6]; -33.6% in assay [4]; 15.8% in assay [5].

`COc1cc2c(c3oc4cccc(O)c4c(=O)c13)[C@@H]1C=CO[C@@H]1O2`: the growth inhibition in assay [1] was -11.6%; in assay [2], -15.2%; in assay [6], 26.1%; in assay [4] it was -8.7%; in assay [5], -8.9%.

Regarding `CN(C)C1OCC(C)(C)CO1`, the growth inhibition in assay [1] is -13.9%; in assay [2], -34.7%; in assay [6] it was 12.3%; in assay [4], -18%; in assay [5], -7.1%.

On to `S=[As](c1ccc(-c2ccccc2)cc1)(c1ccc(-c2ccccc2)cc1)c1ccc(-c2ccccc2)cc1`, for which the growth inhibition in assay [1] was -10.7%; in assay [2], -5.55%; in assay [6] it was -19.6%; in assay [4] it was -13.6%; in assay [5] it was -18.2%.

Take `NC1(C(=O)O)CCCC1`: the growth inhibition was -21.1% in assay [1]; -21.9% in assay [2]; -63.8% in assay [6]; -1.5% in assay [4]; -28.1% in assay [5].

Take `O=C(O)C(=O)O.[NH2-].[NH2-].[Pt+2]`: the growth inhibition is 8.3% in assay [1]; -4.9% in assay [2]; 0.15% in assay [3]; 2.6% in assay [4]; -3.8% in assay [5].

In the case of `N#CCCCCN=[N+]=[N-]`, the growth inhibition in assay [1] is -4%; in assay [2], 27.1%; in assay [6], 3.25%; in assay [4] it was 20.4%; in assay [5] it was -8.35%.

For the molecule `COc1ccc(C(=O)O[C@H]2CC[C@@]3(C)[C@@H]4CC[C@H]5[C@]6(O)C[C@H](O)[C@@]7(O)[C@@H](CN8C[C@@H](C)CC[C@H]8[C@@]7(C)O)[C@]6(O)C[C@@]53OC24O)cc1OC`, the growth inhibition was -16.7% in assay [1]; -32% in assay [2]; 6.4% in assay [6]; -28.8% in assay [4]; -5.15% in assay [5].

As to `NC(C/C=C/P(=O)(O)O)C(=O)O` (stereo not given), the growth inhibition in assay [1] is -20.4%; in assay [2] it was -17.1%; in assay [6] it was 13.2%; in assay [4], 19.9%; in assay [5], -33%.

With `CC1=C(C)C(=O)OC(C(C)(O)C2(O)CCC3(O)C4CC(Cl)C5(O)C(O)C=CC(=O)C5(C)C4CCC32C)C1` (stereo not given), the growth inhibition is 7.8% in assay [1]; -37.3% in assay [2]; -3.2% in assay [6]; -15.9% in assay [4]; -52.2% in assay [5].

Consider `O=P(OCCCCCl)(OCCCCCl)C(Cl)Cl`, for which the growth inhibition in assay [1] was -6.4%; in assay [2] it was -11.6%; in assay [6] it was 5.8%; in assay [4] it was 4.5%; in assay [5] it was 6.5%.
